FBPA Giardia inh – inhibitors of Giardia lamblia fructose-1,6-bisphosphate aldolase; A8B2U2; purified Giardia FBPA; Potency, µM (highest dose often 59.6 µM), for the others: at the highest dose activity, negative = inhibition, usual class: inhibitors; 290,000 tested, 0.71% active; also: potency is read from the fitted curve at half-maximal effect; % is scaled to controls: 0 for no effect and ±100 for the full control effect; nearly all actives have a fitted effect of over 55% in size
Target sequence (A8B2U2 whole entry, looked up): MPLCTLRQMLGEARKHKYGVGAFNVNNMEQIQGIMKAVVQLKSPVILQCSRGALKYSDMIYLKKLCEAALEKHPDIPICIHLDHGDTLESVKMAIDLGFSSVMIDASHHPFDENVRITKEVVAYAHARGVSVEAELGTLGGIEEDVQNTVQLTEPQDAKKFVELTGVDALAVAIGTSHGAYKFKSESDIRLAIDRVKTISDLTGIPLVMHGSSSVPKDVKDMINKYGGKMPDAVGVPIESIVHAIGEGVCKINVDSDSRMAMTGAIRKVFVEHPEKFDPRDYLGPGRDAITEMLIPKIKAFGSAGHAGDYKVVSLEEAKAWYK
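Giardia FBPA (40 nM reagent) was preincubated 10 min at RT with compound (up to 57.5 uM final), then substrate plus GAPDH/TPI/NAD/arsenate coupling system with diaphorase/resazurin was added; resorufin fluorescence (525/598 nm) was read after 20 min.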
Pf growth 48h – P. falciparum growth inhibition at 48 hours (one generation); AID 504832; Potency, µM (series often up to 28.7 µM), inactives show at the top dose activity change, negative = inhibition, usual class: inhibitors; P. falciparum luciferase growth in erythrocytes, 48 h; 310,000 tested, 5.9% active; also: potency is read from the fitted curve at half-maximal effect; % is scaled to controls: 0 for no effect and ±100 for the full control effect
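Luminescence readout; reporter = integrated firefly luciferase in P. falciparum. RBC culture at 2% hematocrit, 0.1% parasitemia final, 37 C/5% CO2; decreased signal taken as growth inhibition.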
NS1 function inh – blocks influenza NS1 protein function. Potency, µM (titrated, usually from 46.1 µM), for the others: at the top dose activity, positive = more growth. 270,000 tested, 0.4% active; calls by dose curve; also: potency is read from the fitted curve at half-maximal effect; actives are rising curves; nearly all actives have a fitted effect of over 50% in size
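OD600 was taken as the measure of yeast growth restored by compound in an NS1-expressing S. cerevisiae strain. Cells had been washed out of glucose medium and diluted 1:100 into galactose -URA medium, pH 6.0.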
Cycloheximide cs – counter-screen for Shiga toxin inhibitors: cycloheximide protein synthesis inhibition; cell reporter, cycloheximide protein synthesis inhibition counterscreen; max response, %; 300,000 tested, 12% active; in the data active = max response mostly above about 13%, no sharp cut-off; inactive = mostly below about 14%; also: read at 38.3 µM for the half of the compounds with a filed dose; 0% is about no effect
Shiga toxin inh – blocks Shiga toxin action in Vero cells; Vero cells, Shiga toxin protein synthesis inhibition reporter; AID 2315; 290,000 tested, 9.2% active; inhibition, % at 38.7 µM; in the data active = inhibition mostly above about 28%, no sharp cut-off; inactive = mostly below about 43%; also: 0% is about no effect
Pf growth 96h – inhibits malaria parasite growth, 96 h. Potency, µM (titrated, usually from 28.7 µM), for the others: at the top dose activity change, negative = inhibition, most hits filed as inhibitors. P. falciparum luciferase reporter growth, 96 h. AID 504834. 320,000 tested, 6.9% active; also: potency is read from the fitted curve at half-maximal effect; % is scaled to controls: 0 for no effect and ±100 for the full control effect
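Cell-based qHTS: luciferase-tagged P. falciparum in erythrocytes (2% hematocrit, 0.05% parasitemia final) incubated with compounds for 96 hours, 37 C, 5% CO2; luciferase detection reagent then added and luminescence measured.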
An asterisk follows results filed as active; i = inactive; u = inconclusive; x = no result shown; [ ] = dose if it differs, or a comment. Only some compounds are listed: those with a hit (about 21% of all), similar ones and a draw of the others. Unless noted, calls follow the shape of the dose curve; as a rule, active = well fitted curve in the direction sought with a large enough effect; inconclusive = small, poorly fitted or top-dose-only effect, or another doubt; inactive = no such curve, though single readings can be large; an effect the other way counts as inactive or inconclusive.

SMILES	FBPA Giardia inh	Pf growth 48h	NS1 function inh	Cycloheximide cs	Shiga toxin inh	Pf growth 96h
O=C(NCc1nc2ccccc2[nH]1)c1ccc([N+](=O)[O-])cc1	2.1%	-2.5%	x	-3.9	-5.2	-29.8%
COc1ccc(C2(c3ccc(OC)cc3)NC(=O)N(CC(=O)Nc3ccc(OC(F)F)cc3)C2=O)cc1	x	11.7µM*	u	5.6	6.6	u
COc1ccc(NC(=O)CSCC(=O)Nc2ccc(C)c(S(=O)(=O)N3CCCCCC3)c2)cc1	x	3.0%	x	x	x	u
O=C(CCCn1c(=O)c2ccccc2n(Cc2cccc(F)c2)c1=O)NC1CCN(Cc2ccccc2)CC1	1.4%	6.57µM*	x	3.5	12.2	u
O=C(CCN1C(=O)/C(=C/c2ccccc2F)SC1=S)NCCCN1CCOCC1	-4.3%	u	-1.8%	-3.2	-4.3	6.7%
CC(=O)NS(=O)(=O)c1ccc(NC(=O)c2cccc(OCc3c(C)noc3C)c2)cc1	x	-17.4%	x	x	x	-7.6%
Cc1ccc(Oc2ccc(-c3nnc(-c4ccccc4)o3)cc2[N+](=O)[O-])cc1C	6.5%	15.0%	13.9%	-0.7	-1.8	20.7%
Cc1cc(C(C)(C)C)ccc1OCC(=O)N/N=C\c1c(C)n(C)n(-c2ccccc2)c1=O	x	17.7%	8.1%	-3.9	-7.0	-24.3%
Cc1cc(Cl)nc(-c2ccccc2)n1	3.1%	34.1%	-0.1%	1.3	-17.1	i
CC(=O)c1cccc(NC(=S)NC(=O)c2ccc(C)cc2Cl)c1	-5.2%	0.0%	-2.4%	37.8*	90.4*	u
CC(C)c1ccc(NC2CCCN(C(=O)CCc3cnn(C)c3)C2)cc1 (centres undefined)	x	1.1%	-0.1%	2.0	-9.8	7.38µM*
Cc1ccc(CNC(=O)C2COc3ccccc3O2)cc1 (centres undefined)	-0.6%	25.6%	-2.0%	26.0*	35.3	34.7%
O=C(N/N=C/c1ccc(OC(=O)c2ccccc2Cl)cc1)c1cc(O)cc(O)c1	-3.6%	73.9%	-10.9%	11.2	27.7	u
Cc1cc(N)c2cc(NC(=O)Nc3ccc4nc(C)cc(N)c4c3)ccc2n1	x	1.2µM*	-76.6%	x	x	u
c1cncc(-c2nnc(-c3cccs3)o2)c1	6.0%	51.7%	-8.9%	20.0*	58.0	u
Cc1cccn2c(=O)c3cc(C#N)c(=NC(=O)c4ccncc4)n(CCCOC(C)C)c3nc12	-5.0%	4.15µM*	17.8%	-3.9	-2.4	6.57µM*
N#C/C(=C\c1ccc(N2CCOCC2)o1)c1ccccc1	u	10.0%	13.8%	33.6*	31.4	408.5%
Brc1cccc(CNc2nc3ccccc3n2CCN2CCCCC2)c1	-1.4%	u	-1.3%	-1.0	-3.0	11.7µM*
O/N=C\c1ccc(-c2ccccc2)o1	0.3%	70.2%	-9.8%	21.3*	92.5*	-24.7%
Cc1cc(C)nc(N/N=C/c2ccc3c(c2)OCCO3)n1	-5.9%	63.3%	-1.7%	25.4*	59.2*	47.5%
COCCn1c(=NC(=O)c2ccc(S(=O)(=O)N3CCOCC3)cc2)sc2cc(S(N)(=O)=O)ccc21	3.6%	u	5.5%	-4.0	-14.8	8.28µM*
Cc1cc(C)c(C)c(S(=O)(=O)N2CCN(C(=O)c3ccccn3)CC2)c1C	x	-27.8%	x	x	x	-16.1%
CCc1nnc(NS(=O)(=O)c2ccc(NC(=S)NC(=O)/C=C/c3ccc([N+](=O)[O-])cc3)cc2)s1	1.5%	-14.3%	19.9%	0.9	10.5	-24.0%
COc1ccc(OCc2n[nH]c(=S)n2-c2ccc(C)cc2)cc1	7.0%	-7.7%	6.0%	4.2	-25.4	9.3%
S=c1[nH]ccn1-c1c(Cl)cccc1Cl	0.0%	38.6%	-4.1%	-5.8	-10.7	1.7%
SMILES	FBPA Giardia inh	Pf growth 48h	NS1 function inh	Cycloheximide cs	Shiga toxin inh	Pf growth 96h
CC(CNc1nc2ccc(Cl)cc2n2cnnc12)c1ccccc1 (centres undefined)	3.4%	u	-1.4%	-1.6	5.4	u
CC(C)(C)c1csc(NC(=O)c2ccncc2)n1	-0.1%	-5.4%	x	13.6	18.8	35.9%
COCCCN1CN=C(Nc2nc3ccccc3o2)NC1	-1.4%	206.5%	x	40.0*	60.6*	-4.9%
CCOc1ccc2cc(C(=O)NCc3ccccc3)c(=N)oc2c1	1.2%	23.1%	2.2%	7.1	27.5	11.7%
Cc1ccc(Nc2nc(C(=O)N3CCC(C(=O)NCCN4CCOCC4)CC3)cs2)cc1	-0.1%	u	-2.5%	13.0	24.1	4.65µM*
Cc1ccc(C(=O)N2CC(C)SC2=Nc2cccc(S(=O)(=O)N(C)C)c2)cc1 (centres undefined)	-17.2%	-19.8%	0.2%	-5.7	-11.3	u
O=C(N/N=C/c1cccs1)c1c[nH]c2ccccc12	-0.7%	82.2%	-11.1%	62.3*	80.6*	16.0%
COc1ccc(/C=N/NC(=O)c2ccco2)cc1COc1ccc(F)cc1	3.0%	9.28µM*	7.3%	8.1	21.5	u
Cc1oc(-c2cc(F)ccc2F)nc1CN1CCN(c2ncnc3ccccc23)CC1	1.9%	-26.7%	5.0%	24.6*	18.8	-17.1%
Cc1ccccc1NC(=O)c1c(C)nn(-c2ccccc2)c1Cl	-9.5%	87.4%	-4.6%	37.8*	68.6*	66.0%
Oc1c(C=Nc2ccccc2)sc2ccccc12	0.1%	u	1.7%	-2.1	3.4	38.4%
N=C1[C@@H](O)[C@]2(I)c3ccccc3N3C(=N)[C@H](O)[C@@H]4c5ccccc5N1[C@@H]4[C@@H]32	x	x	-0.1%	x	x	x
CCC(C)(C(=O)NC1CCCCC1)N(C(=O)CC1NC(=O)NC1=O)c1c(C)n(C)n(-c2ccccc2)c1=O (centres undefined)	2.4%	i	x	-2.9	22.4	-7.1%
O=C(Nc1ccc(-c2nc3ccccc3[nH]2)cc1)c1c(F)c(F)c(F)c(F)c1F	0.8%	15.2%	6.7%	3.0	-4.2	u
Cn1cnc2cc(NC(=O)COc3ccccc3)ccc21	8.0%	78.7%	11.2%	38.1*	75.8*	-0.6%
C=CCSc1nsc(NC(=O)Nc2ccc(F)cc2)n1	u	u	-126.5%	43.2*	101.3*	-42.5%
CC1Oc2ccccc2N(CC(=O)NCc2ccc3c(c2)OCO3)C1=O (centres undefined)	0.3%	34.6%	1.1%	-2.5	30.4	11.7µM*
COc1ccc2c(c1)C(c1ccc(C)o1)=NNC(c1ccccc1)=N2	-3.8%	u	8.7%	42.5*	95.8*	-0.5%
CCN1CCN(Cc2c(O)ccc3c2O/C(=C\C=C\c2ccccc2OC)C3=O)CC1	-18.2%	2.94µM*	5.6%	57.3*	97.4*	4.15µM*
CCOCc1cc(CN2CCC(CCC(=O)NC3CC3)CC2)ccc1OC	-1.8%	3.0%	-2.8%	-1.5	-0.5	9.28µM*
CCCC(c1nnnn1CS(=O)(=O)c1ccc(C)cc1)N1CCN(c2ccccc2)CC1 (centres undefined)	-8.6%	11.7µM*	-10.2%	-2.4	-9.1	0.0%
N#Cc1nn(-c2c(Cl)cc(C(F)(F)F)cc2Cl)c(N)c1S(=O)C(F)(F)F (centres undefined)	-2.6%	1.9µM*	x	-0.2	-2.0	-22.8%

From PubChem BioAssay
